Source: PubChem BioAssay (NCI)
This is part of a sample that, as a whole, favours compounds with a hit. Of some 83,000 tested, about 20% had one in any assay.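 For each line, cells grew in 96-well plates with the test compound present at a single concentration for 48 hours.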 A number with no mark means an inactive call. Active and inactive are the calls of the source. How the source made its calls: active means growth percent below 10; inactive means the rest.

Legend:
Experiment in all cases: NCI-60 one-dose screen, 48 h (100 = growth as untreated, 0 = no growth, -100 = all killed)
Settings in all cases: 10 µM
NCI-H226 lung = system: NCI-H226 lung
NCI-H322M lung = system: NCI-H322M lung
HOP-62 NSCLC = system: HOP-62 NSCLC
NCI-H460 lung = system: NCI-H460 lung
NCI-H522 lung = system: NCI-H522 lung
A549/ATCC NSCLC = system: A549/ATCC NSCLC
786-0 renal = system: 786-0 renal
COLO 205 colon = system: COLO 205 colon
DU-145 prostate = system: DU-145 prostate

Row | SMILES | growth (NCI-H226 lung) | growth (NCI-H322M lung) | growth (HOP-62 NSCLC) [%] | growth (NCI-H460 lung) | growth (NCI-H522 lung) | growth (A549/ATCC NSCLC) | growth (786-0 renal) | growth (COLO 205 colon) | growth (DU-145 prostate) [%]
1 | C=C(C(=O)c1ccccc1)C(NC(C)(C)C)c1ccccc1 (centres undefined) | 67.9% | 98.6% | 47.5 | 26.9% | -83.9% (active) | 43.2% | 23.1% | -77% (active) | 20.6
2 | O=C(Nc1ccc(CO)cc1)c1ccccc1Nc1ccnc(C(F)(F)F)c1 | 105% | 113% | 95.4 | 103% | 93.7% | 99.5% | 102% | 104% | 106
3 | Clc1nc(Cl)c2c(ncn2C/C=C\Cn2cnc3c(Cl)nc(Cl)nc32)n1 | -80.1% (active) | 8.09% (active) | 11.2 | 0.846% (active) | -70.6% (active) | -79.4% (active) | -4.46% (active) | -51.5% (active) | 
4 | Cc1cc2ccccc2nc1-c1ccccc1F | 98.9% | 128% | 94.6 | 107% | 122% | 92.4% | 95.1% | 110% | 116
5 | COc1ccc(-c2nn(-c3cccc(NC(=O)c4ccc(N5CCOCC5)c(C(F)(F)F)c4)c3)cc2-c2ccncc2)cc1Cl | 83.6% | 80.3% | 73.7 | 62.1% | 41% | 54.7% | 37.9% | 54.6% | 91.8
